# Measurements published in PubChem BioAssay AID493169 (National Center for Advancing Translational Sciences (NCATS), 2011).
# Records with an inconclusive call do not appear. Where a call stands in place of a potency, no number is given. Active and inactive are the calls of the source. Calls come from the whole dose curve; as a rule, active = well fitted inhibition curve with a large enough effect; inconclusive = small, poorly fitted or top-dose-only effect; inactive = flat fitted curve, though single readings scatter.
# Test: CHOP2 Reporter Counterscreen Assay for Inhibitors of Ubiquitin-specific Protease USP2a;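 note: activated enterokinase alone at 50 pM in a cell-free format rather than USP2a or CHOP2; nearly all actives have a fitted effect of over 55% in size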
# Conditions: purified enterokinase, fluorogenic substrate, 485/531 nm; series mostly up to 38.3 µM
# Method in brief: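 Fluorescence (485/531 nm) read 10 min after adding 25nM reporter substrate to 50 pM activated EK preincubated 30 min RT with compound; Tris pH 8.0/CaCl2/CHAPS buffer. Data normalized to buffer-alone inhibition; concentration-response curves fitted.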
# Potency is the fitted concentration of half-maximal effect.
row,Compound,Potency
1,Cn1ccc(=Nc2ccc(NC(=O)c3ccc(N=c4ccn(C)c5ccc([N+](=O)[O-])cc45)cc3)cc2)cc1,inactive
2,COc1cc(C(=O)OC2CCCCC2=O)cc(OC)c1C (stereo not given),inactive
3,COc1ccc(NC(=O)c2cc(-c3ccco3)nc3ccccc23)cc1S(=O)(=O)N1CCOCC1,5.62 µM (active)
4,Cc1ccc([C@H]2C(C(=O)O)=CC[C@@H](c3ccc(Cl)cc3)N2S(=O)(=O)c2ccc(C)cc2)cc1,inactive
5,CC(C)(C)NC(=O)C(c1ccco1)N(C(=O)c1ccc(CN2CCOCC2)o1)c1ccccc1 (stereo not given),inactive
6,COc1ccccc1C(=O)N1CCN=C1SC,inactive
7,Cc1c(N=C/C=C2\N(C)c3ccccc3C2(C)C)c(=O)n(-c2ccccc2)n1C,inactive
8,Cc1ccc(C)c(S(=O)(=O)c2c(N)n(/N=C/c3ccco3)c3nc4ccccc4nc23)c1,inactive
9,COc1cccc(NC(=O)CSc2nncn2-c2ccccn2)c1,inactive
10,COc1ccc(CCNC(=O)Cc2cc(=O)[nH]c(=O)[nH]2)cc1OC,inactive
11,COc1cc(NC(=O)COC(=O)CSc2ccccc2F)c(C)cc1[N+](=O)[O-],inactive
12,CNS(=O)(=O)c1cccc(C(=O)OCC(=O)c2cc(C)n(-c3ccc4c(c3)OCO4)c2C)c1,inactive
13,O=C(COC(=O)c1c2c(nc3ccccc13)/C(=C/c1ccco1)CC2)NC1CCCC1,2 µM (active)
14,Cc1ccc2[nH]c(C)c(CCNC(=O)c3cc4cc([N+](=O)[O-])ccc4oc3=O)c2c1,inactive
15,CCOc1ccc2[nH]c(=O)c(CN(Cc3nnnn3Cc3ccco3)C3CCCCC3)cc2c1,inactive
16,O=C(C1CCCN(S(=O)(=O)c2cccc3cccnc23)C1)N1CCN(c2ccccc2F)CC1 (stereo not given),inactive
17,CCOC(=O)C1=CN(Cc2cccc(F)c2)S(=O)(=O)NC1c1ccc(Br)cc1F (stereo not given),inactive
18,Cc1ccccc1OCc1nc2ccccc2c(=O)n1N,inactive
19,C#CCOCCOCCOCCNc1nc(N2CCN(C(=O)CCCCCCCCCCNC(=O)[C@H]([C@@H](C)CC)n3cc(CCCCCN)nn3)CC2)nc(N2CCN(C(=O)CCCCCCCCCCNC(=O)[C@H](CCCCN)n3cc(CCCC(=O)O)nn3)CC2)n1,7.94 µM (active)
20,CCCC(=O)Nc1ccc(N2CCN(C(=O)c3cc4ccccc4o3)CC2)cc1,inactive

row,Compound,Potency
1,COC(=O)c1nnn(-c2nonc2N)c1CSc1ccccn1,inactive
2,CC1(C)CC(=O)C=C(NCc2cccs2)C1,inactive
3,C/C(Cn1nnc2ccccc21)=N\OC(=O)c1ccccc1C,inactive
4,COc1ccccc1C1NC(c2ccccc2OC)C(C)C(=O)C1C (stereo not given),inactive
5,Cc1cc(NS(=O)(=O)c2ccc(Nc3nc(-c4ccc(C)c(C)c4)cs3)cc2)no1,inactive
6,c1ccc(Nc2c3c(nc4ncnn24)CCC3)cc1,inactive
7,COC(=O)c1c(N2C(=O)CCC2=O)sc2c1CCCC2,inactive
8,CC(C)CC(=O)NC(=S)Nc1nc(-c2ccc(Cl)cc2)cs1,inactive
9,CCOC(=O)c1c(NC(C)=O)sc2c1CCCNC2=O,inactive
10,CC(=O)O[C@H]1[C@H](O)[C@H](Oc2c(O)c(C)c3c4c2[C@@H](C)CC[C@@H]4[C@@H](C)C[C@H]3C=C(C)C)O[C@@H](C)[C@H]1O,inactive
11,CCCCCCCCCCCCCCCC[N+](C)(C)CCN(Cc1ccc(OC)cc1)c1ncccn1,10 µM (active)
12,Cc1cc(C)n(C(=O)c2cccc(S(=O)(=O)N3CCCC3)c2)n1,inactive
13,CCOC(=O)N1CCN(S(=O)(=O)c2ccc(C)cc2)C1c1ccc(OC)cc1 (stereo not given),inactive
14,C#CCOCCOCCOCCNc1nc(N2CCN(C(=O)CCCCCCCCCCNC(=O)Cn3cc(CCCCCN)nn3)CC2)nc(N2CCN(C(=O)CCCCCCCCCCNC(=O)Cn3cc(CCCCCN)nn3)CC2)n1,10 µM (active)
15,CC(=O)Nc1ccc(NC(=O)[C@@H](NC(=O)c2cccc(C)c2)C(C)C)cc1,inactive
16,O=C(Cn1cnc2sc(-c3ccccc3)cc2c1=O)NCc1ccco1,10 µM (active)
17,COc1ccc(OC)c(Nc2ccc(Nc3cc(OC)ccc3OC)nn2)c1,inactive
18,Cc1ccc(NC(=O)CSc2nnc(COc3ccc(C#N)cc3)n2-c2ccccc2)cc1C,inactive
19,Cc1cc(SCC(=O)Nc2ccccc2)nc(C)n1,inactive
20,CCOC(=O)c1c(C)[nH]c(C(=O)COC(=O)CSC)c1C,inactive
